This excerpt belongs to a sample that is enriched for hits.
G9a inh: qHTS Assay for Inhibitors of Histone Lysine Methyltransferase G9a | G9a H3K9 monomethylation, AlphaScreen, 2 h | Potency, µM (doses to about 102 µM), most hits filed as inhibitors | 350,000 tested, 8.8% active | AID 504332, 2011; also: nearly all actives have a fitted effect of over 75% in size
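AlphaScreen read-out: biotin-H3K9 peptide (500 nM) methylation by 20 nM enzyme with 20 uM SAM, 2 h at room temperature after 15 min compound preincubation; anti-monomethyl H3K9 antibody plus donor/acceptor beads, 10 min dark.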
12-LOX inh: Primary qHTS assay for inhibitors of human arachidonate 12S-lipoxygenase (ALOX12): Round 2 | Potency, µM (titrated, usually from 108 µM), usual class: inhibitors | Polyunsaturated fatty acid lipoxygenase ALOX12 (Homo sapiens), P18054 | 580,000 tested, 1.1% active | purified 12hLO, xylenol orange hydroperoxide absorbance
Target sequence (P18054 whole entry, looked up): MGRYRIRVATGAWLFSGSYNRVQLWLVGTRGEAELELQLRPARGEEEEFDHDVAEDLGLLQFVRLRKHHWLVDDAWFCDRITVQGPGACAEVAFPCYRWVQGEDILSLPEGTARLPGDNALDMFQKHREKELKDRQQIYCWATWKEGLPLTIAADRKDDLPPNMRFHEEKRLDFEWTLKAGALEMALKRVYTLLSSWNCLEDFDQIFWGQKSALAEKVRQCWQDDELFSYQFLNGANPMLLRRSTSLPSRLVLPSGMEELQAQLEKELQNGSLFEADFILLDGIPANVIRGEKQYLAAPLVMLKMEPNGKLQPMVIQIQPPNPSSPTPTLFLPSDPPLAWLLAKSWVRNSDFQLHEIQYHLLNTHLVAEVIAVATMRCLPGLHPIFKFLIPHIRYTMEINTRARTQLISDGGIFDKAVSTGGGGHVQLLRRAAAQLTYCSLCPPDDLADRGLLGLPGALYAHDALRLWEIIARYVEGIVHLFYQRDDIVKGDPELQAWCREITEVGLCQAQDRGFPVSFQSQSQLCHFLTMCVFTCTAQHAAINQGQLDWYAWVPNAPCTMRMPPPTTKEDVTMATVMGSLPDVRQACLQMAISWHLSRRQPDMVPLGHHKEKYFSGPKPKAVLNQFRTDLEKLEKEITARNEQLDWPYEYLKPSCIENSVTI
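Purified human 12hLO at 150 nM in 25 mM Hepes, 0.01% Triton X-100, pH 7.0, preincubated 15 min at room temperature with compound. Reaction started with 40 uM arachidonic acid, 30 min at room temperature. Hydroperoxide measured by Fe-xylenol orange, 573/405 nm absorbance ratio.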
VDR inh: Inhibitors of the vitamin D receptor (VDR): qHTS | VDR-SRC2-3 peptide fluorescence polarization, 2 h | Potency, µM, hits mostly inhibitors | 400,000 tested, 0.93% active
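FP read-out; VDR + SRC2-3 coactivator peptide; 23 nl compound by pintool; 2 h RT incubation; reagents held at 4 deg C, protected from light.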
GRP78 ERSR act: qHTS for Inducers of the Endoplasmic Reticulum Stress Response (ERSR) in Human Glioma: qHTS. U87-MG GRP78 promoter luciferase reporter, 16 h. Potency, µM, most hits filed as activators. 420,000 tested, 0.02% active; also: series mostly up to about 76 µM; nearly all actives have a fitted effect of over 35% in size
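Stably transfected U87-MG glioma cells carrying a GRP78-based luciferase sensor; 16 h compound incubation. Luminescence end-point read 10 min after Bright-Glo addition at room temperature.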
Sfp PPTase inh: qHTS Assay for Inhibitors of Bacillus subtilis Sfp phosphopantetheinyl transferase (PPTase) | 4'-phosphopantetheinyl transferase ffp (Bacillus subtilis), Q9F4F7 | Biochemical Sfp PPTase activity, qHTS | Potency, µM, actives largely listed as inhibitors | 310,000 tested, 3.5% active | AID 1490, 2009;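 also: the enzyme is Sfp with the accession as filed and its product quenches rhodamine fluorescence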
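Sfp 15 nM + cpd, 15 min RT; start w/ rhodamine-CoA 5 uM, BHQ-2-YbbR 12.5 uM (final); 50 mM Hepes pH 7.6, 10 mM MgCl2, 0.01% NP-40, 0.01% BSA; read 525/598 nm at 0 and 30 min.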
USP1-UAF1 confirm: Inhibitors of USP1/UAF1: Hit Validation in Primary Assay. AID 540327, 2011. 50 tested, 50% active. Ub-Rhodamine cleavage, fluorescence kinetic read. Potency, µM (top dose mostly 114 µM), hits mostly inhibitors. shares compounds with VDR inh
VDR inh confirm: qHTS for Inhibitors of the vitamin D receptor (VDR): Hit Validation in Primary Screen; shares compounds with VDR inh; VDR-coactivator inhibition assay, qHTS confirmation; Potency, µM, actives largely listed as inhibitors; 840 tested, 89% active
VDR FP: qHTS for Inhibitors of the vitamin D receptor (VDR): Hit Validation using a Fluorescein Assay. Potency, µM (doses to about 57.1 µM), actives largely listed as inhibitors. AID 602200, 2012. shares compounds with VDR inh. 840 tested, 48% active. VDR-coactivator binding, fluorescein fluorescence polarization
VDR bla: qHTS for Inhibitors of the vitamin D receptor (VDR): Hit Validation using a Beta-Lactamase Assay. VDR beta-lactamase reporter cells, FRET ratio; cells co-treated with VDR agonist LG190178. shares compounds with VDR inh. Potency, µM (series often up to 46.1 µM), usual class: inhibitors. 840 tested, 23% active. AID 602202, 2012
VDR viability: qHTS for Inhibitors of the vitamin D receptor (VDR): Hit Validation using a Cytotoxicity Assay; shares compounds with VDR inh; cytotoxicity counter-screen, cell viability, qHTS; Potency, µM (titrated, usually from 48.3 µM), most hits filed as cytotoxic; 840 tested, 18% active; AID 602204, 2012; also: nearly all actives have a fitted effect of over 75% in size
A number is an active result; . = inactive; ? = inconclusive; / = no result shown; [ ] = another dose, or the depositor's remark. Calls follow the shape of the dose curve; as a rule, active = well fitted curve in the direction sought with a large enough effect; inconclusive = small, poorly fitted or top-dose-only effect, or another doubt; inactive = no such curve, though single readings can be large; an effect the other way counts as inactive or inconclusive.

SMILES	G9a inh	12-LOX inh	VDR inh	GRP78 ERSR act	Sfp PPTase inh	VDR inh confirm	VDR FP	VDR bla	VDR viability	others
CC(C)(C)c1ccc(/C=N/OCC(=O)Nc2ccc(SC(F)F)cc2)cc1	/	.	/	/	/	/	/	/	/
CCCCOC(=O)NS(=O)(=O)c1sc(CC(C)C)cc1-c1ccc(Cn2c(CC)nc3c(C)cc(C)nc32)cc1	.[12.7 µM]	/	.	?	/	/	/	/	/	USP1-UAF1 confirm=?
Cc1ccsc1/C=N/N=C/c1sccc1C	.[0.501 µM]	.	.	.	.	/	/	/	/
CC1CCc2c(sc(NC(=O)CCC(=O)O)c2C(=O)NC2CC2)C1 (stereo not drawn)	8.9µM	.	56µM	.	8.9µM	27	28µM	.	.
O=C(/C=C/c1cccc([N+](=O)[O-])c1)c1ccc2c(c1)OCCO2	.	.	?	?	.	13	13µM	?	?
COc1ccc(N(C(=O)c2cccs2)C2C=CS(=O)(=O)C2)c(OC)c1 (stereo not drawn)	/	.	/	/	/	/	/	/	/
CCN(CC)c1ccc(NC(=O)Cn2nc(C)n3cccc3c2=O)c(C)c1	.	.	.	.	/	/	/	/	/
c1ccc(-c2noc(-c3cncnc3NCc3ccco3)n2)cc1	/	.	/	/	/	/	/	/	/
CCCCCCN1CCCC12Cc1ccccc1CNC2=O (stereo not drawn)	/	.[12.5 µM]	/	/	/	/	/	/	/
CCc1ccc(-n2nc3cc(C)c(N)cc3n2)cc1	1.1µM	20µM	?	.	56µM	7.1	13µM	.	.
CCCNC(=O)c1nnsc1S(=O)c1ccc(Cl)cc1 (stereo not drawn)	25µM	.	?	.	20µM	0.89	1µM	13µM	21µM
CCC(C)(C)c1nnc(NC(=O)C2CCN(C(=O)c3ccco3)CC2)s1	1.8µM	?	50µM	.	.	6.7	?	.	.
COc1ccc2[nH]c3c4c(ccc3c2c1)C(=O)C=CC4=O	/	?	?	.	6.3µM	7.1	5µM	6.5µM	?
CCc1ccc(C(=O)/C=C/c2ccc([N+](=O)[O-])o2)cc1	32µM	?	32µM	.	.	6.7	?	16µM	?
C=CCN1C(=O)/C(=N/n2cnnc2)c2ccccc21	.[12.7 µM]	.	40µM	.	.	17	?	.	.
CC(C)(C)c1ccccc1NC(=O)c1ccc(N2CCCCS2(=O)=O)cc1Cl	/	.	/	/	/	/	/	/	/
CCCOc1nc2ccccc2nc1N1CCC(C(=O)Nc2ccc(C(N)=O)cc2)CC1	/	.	/	/	/	/	/	/	/
COc1ccc(-c2cc(C(=O)NC3CC3)c3c(C4CCCNC4)noc3n2)cc1 (stereo not drawn)	/	.[6.33 µM]	/	/	/	/	/	/	/
COc1cc(OC)c(/C=C/c2nccc3ccccc23)c(OC)c1	/	/	/	.	/	8.9	1.6µM	21µM	?
CCC(=O)Nc1ccc(N2CCCCC2)c(C(=O)Nc2ccccc2C)c1	?	.	.	.	.	/	/	/	/
O=C(/C=C/c1cccc(Cl)c1)c1nc2ccccc2[nH]1	.	.	45µM	.	?	8.4	?	?	?

Screens (PubChem)
